Assay outcomes as filed in PubChem.
NadD inh – inhibitors of S. aureus NadD, primary screen, biochemical, colorimetric, uHTS. Nicotinate-nucleotide adenylyltransferase NadD (Staphylococcus aureus N315). purified NadD enzyme, colorimetric absorbance read-out. inhibition, % at 20 µM. actives 0.78% (n = 360,000); in the data active = inhibition above about 26%
A3G deaminase – APOBEC3G DNA deaminase inhibitors, primary screen, biochemical, fluorescence, single-stranded DNA substrate, uHTS; actives 0.28% (n = 330,000); DNA dC->dU-editing enzyme APOBEC-3G (Homo sapiens), Q9HC16; inhibition, % at 20 µM; recombinant A3G, ssDNA deamination FAM/TAMRA fluorescence; AID 493012, 2011;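 active = inhibition of at least 40% at 20 µM, with no more than 30% in the related APOBEC3A deaminase screen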;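 also: plate controls were DMSO wells with A3G for no effect and wells lacking A3G enzyme for full effect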
APOBEC3A inh – APOBEC3A ssDNA deaminase inhibitors, primary screen, selectivity assay for APOBEC3G inhibitor project, biochemical, FAM/TAMRA oligo cleavage fluorescence; recombinant A3A, FAM/TAMRA ssDNA deamination fluorescence; inhibition, % at 20 µM; actives 0.41% (n = 330,000); DNA dC->dU-editing enzyme APOBEC-3A (Homo sapiens), P31941;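 active = at least 40% inhibition at 20 µM here, with at most 30% in a related deaminase screen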;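 also: plate controls were A3A with DMSO for no effect and wells lacking A3A enzyme for full effect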
TAG inh – inhibitors of triacylglycerol accumulation, primary screen, cell-based, uHTS, fluorescence, H9c2 | actives 0.66% (n = 230,000) | inhibition, % at 12.5 µM | H9c2 cells, Nile Red lipid (TAG) fluorescence; cells loaded with 200 µM oleic acid | AID 651582, 2012;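 active = pattern-corrected inhibition of lipid staining of at least 50% with the nuclear-stain viability signal not falling by more than 50%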;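 also: 0% = DMSO wells and 100% = triacsin C control wells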
PfG6PD inh – PfG6PD enzyme inhibitors, primary screen, biochemical, fluorescence intensity, uHTS; glucose-6-phosphate dehydrogenase-6-phosphogluconolactonase (Plasmodium falciparum 3D7); PfGluPho enzyme, NADPH resazurin-diaphorase fluorescence; inhibition, % at 20 µM; actives 0.78% (n = 350,000);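 active = inhibition reaching at least a set limit at 20 µM in the primary screen, cut at about 59% in these data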;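 also: 0% = DMSO wells with substrate and 100% = DMSO wells lacking glucose-6-phosphate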
Cardio protect – cardioprotection against H2O2-induced cell death, primary screen, uHTS, H9c2 cells, ATPLite luminescence. H9c2 cardiomyocytes, H2O2 injury protection, 2 h. protection from H2O2 cell death, % at 20 µM. actives 0.63% (n = 360,000). AID 588492, 2011;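 active = compounds giving at least 50% protection of heart cells from peroxide-induced death in the single-dose screen, raw or plate-pattern-corrected value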;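 also: 0% = DMSO wells with peroxide and 100% = DMSO wells without peroxide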
A3G conf – APOBEC3G deaminase inhibitor retest, confirmation, biochemical, fluorescence, single-stranded DNA substrate, single concentration; AID 493152, 2011; actives 72% (n = 890); recombinant A3G ssDNA deaminase, UDG/FAM-TAMRA fluorescence; inhibition, % at 20 µM; shares compounds with A3G deaminase;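 active = inhibition reaching a set limit in any replicate at 20 µM, the limit being 80% of the first screen's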
UDG ctr A3G – E. coli UDG inhibitors, confirmation, counter-screen for APOBEC3G inhibitor project, biochemical, single concentration, fluorescence, FAM/TAMRA oligo; shares compounds with A3G deaminase; UDG counterscreen; inhibition, % at 20 µM; 710 tested, under 10 active;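 active = compounds giving 40% or more inhibition at 20 µM in any one of the three replicates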;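 also: plate controls were DMSO wells with UDG and oligo for no effect and DMSO wells lacking both for full effect; inhibitors lower the FAM signal released by uracil excision and alkaline cleavage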
Target sequence (P12295 whole entry, looked up): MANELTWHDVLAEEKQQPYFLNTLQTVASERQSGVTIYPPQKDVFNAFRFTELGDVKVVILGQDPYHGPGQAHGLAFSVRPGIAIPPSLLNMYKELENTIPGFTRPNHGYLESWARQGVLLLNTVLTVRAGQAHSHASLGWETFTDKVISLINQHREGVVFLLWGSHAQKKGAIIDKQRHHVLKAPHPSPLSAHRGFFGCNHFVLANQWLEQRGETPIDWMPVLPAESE
An asterisk follows results filed as active; x = not tested or not shown. This is a sample that favours compounds with a hit; in the whole collection about 2.9% have one here.

SMILES	NadD inh	A3G deaminase	APOBEC3A inh	TAG inh	PfG6PD inh	Cardio protect	A3G conf	UDG ctr A3G
COc1ccc(CCNS(=O)(=O)c2ccc(Cl)cc2)cc1OC	-5	-8	-1	x	-3	-1	x	x
Cn1c(-c2cc(Br)ccc2O)n[nH]c1=S	14	48*	-5	x	27	-4	83*	-5
C/C(=N\Nc1ccc(Cl)cc1)c1ccncc1	-1	-2	-4	x	55	-2	x	x
COc1ccc(CNC(=O)COC(=O)CCc2nc3ccccc3c(=O)[nH]2)cc1	-5	-9	3	-2	-8	48	x	x
O=C(Nc1nc(-c2ccccn2)cs1)Nc1ccc(F)cc1F	7	60*	2	x	57	46	68*	-5
Cc1ccc(C(=O)Nc2nnc(NC(=S)Nc3ccccc3)s2)cc1	23	-7	-2	33	-2	-12	x	x
S=c1[nH]nc(Nc2ccccc2Cl)s1	15	45*	-8	-5	31	0	66*	1
Cc1ccc(-n2c(SCC(=O)N(C)C3CCS(=O)(=O)C3)nc3ccccc3c2=O)c(C)c1 (stereo not drawn)	2	-1	-1	9	20	3	x	x
CC(C)(C)C1CCC2(CC1)NC(=S)N(c1ccccc1)N2 (stereo not drawn)	0	49*	-1	-24	3	-9	-9	-1
C=CCn1c(SCC(=O)Nc2cc(C)cc(C)c2)nnc1-c1cnccn1	2	-6	1	x	25	1	x	x
COc1cc(C2Nc3ccc4ncccc4c3C3=C2C(=O)CC(C)(C)C3)cc(OC)c1O (stereo not drawn)	-7	-5	2	x	35	-5	x	x
O=[N+]([O-])c1ccc(Cl)c(/C=N/n2c(-c3cccnc3)n[nH]c2=S)c1	x	48*	4	x	x	x	25	x
